31 compounds from ChEMBL document CHEMBL4513216, “Probing the Open Global Health Chemical Diversity Library for Multistage-Active Starting Points for Next-Generation Antimalarials” (ACS Infect Dis, 2020) can be followed below.

About 8,600 (12%) of roughly 69,000 compounds showed an effect of 50% or more. The sample as a whole holds a higher share of strong results than the screen did.

This assay relates to Plasmodium berghei. The experiment in a line: Screen against P. berghei liver stage (PbLuc), transformed with Luciferase, at 10uM. It counts as functional, HepG2. The following applies: tested at 10 uM.
With `CCN(c1ccsc1C(=O)N1CCC(C)CC1)S(=O)(=O)c1ccccc1`, the INHIBITION turned out to be -8%.
As for `CC(SCC(=O)N(C)CC(=O)NC1CC1)c1ccc(F)c(F)c1` (stereo unspecified), the figure is -18.9%; as for `CCS(=O)(=O)NC(CCSC)C(=O)Nc1ccccc1C` (stereo unspecified), 20%.
Then `COc1ccncc1NC(=O)c1[nH]nc(C(C)C)c1Br`, with 31.1%.
With `Cc1ccccc1OCCn1cnc2oc(C)c(C(=O)O)c2c1=O`, the INHIBITION is -16.3%.
Then `Cc1noc(C)c1-c1cccc(C2CCN(CC(=O)N(C)C)CC2)n1`, with 8%; and `Cc1cc(C)c2c(NCCC3(O)CCCC3)ncnc2n1`, with 42.3%; and `CC(C)NCc1cc2n(n1)CCN(C1CCCCC1)C2`, with 14.9%.
Then `Cc1ncc2c(c1CNC(=O)C1(c3ccc(F)cc3)CC1)CCNC2`, with 61.9%; and `CC(C)[C@H]1CN(Cc2nccn2C)C[C@@H]1NC(=O)CCS(C)(=O)=O`, with 12.9%.
Take `CN1CCOC(C)(C(=O)N2CCSCC2)C1` (stereo unspecified): the INHIBITION turned out to be 18.3%.
Then `Cc1c(NCc2ccccc2C#N)cccc1S(=O)(=O)NC1CC1`, with 64.9%; and `COc1ccc(CSc2nnc(N)n2C2CC2)cc1F`, with -16.3%.
`CCCc1nnc(NCCCn2nc(C)c(Cl)c2C)o1`: the INHIBITION stood at 16.1%.
Then `Nc1cc(-c2cncnc2C2CCN(C(=O)c3ccccc3)C2)ccn1` (stereo unspecified), with 3.48%; and `CCOC1CCC2(CCN(C(=O)c3csnn3)CC2)c2ccccc21` (stereo unspecified), with 56.4%; and `O=C(NC1CC2(CCN(CCO)CC2)c2ccccc21)c1ccncc1` (stereo unspecified), with 49.7%.
As for `CNC(=O)c1ccc(S(=O)(=O)NCc2cccnc2N(C)C)cc1`, the figure is 29.7%.
As for `Cn1nc(C(=O)NCCc2ccc(OC3CCCC3)cc2)ccc1=O`, the figure is 35.5%.
As for `Cc1cc(NCCO)nc2[nH]nc(N)c12`, the INHIBITION stood at 26.7%.
As for `Cn1cc(CN2CCOC(c3cccc(-c4cccc(F)c4)n3)C2)cn1` (stereo unspecified), the figure is 23.9%; as for `COc1ccc2c(ccn2CC(=O)Nc2n[nH]c(CC(C)C)n2)c1`, 16%; as for `c1ccc(-c2nccc(N3CCc4c(ncn4C4CC4)C3)n2)cc1`, 40.9%.
As for `COc1c(CNC2CCOc3ccccc32)c(C(C)C)nn1C` (stereo unspecified), the figure is 47.1%; as for `Fc1ccc(Cn2ncc3c2CN(c2ncccn2)C3)cc1`, -1.91%; as for `CCn1c(Cn2cncn2)nnc1C1CCN(C2CCNCC2)CC1`, -3.51%.
Then `CCN(CC)Cc1cc(C(=O)N2CCC3(CC2)NCCNC3=O)c(C)o1`, with 12.4%.
`CN(C)c1cc(CNC(=O)c2c(F)cccc2F)ccn1`: the INHIBITION is on record as -7.35%.
Then `CCOc1ccc(N2CCCN=C2NC(=O)c2cccc(C)c2)cc1`, with 54%; and `CCS(=O)(=O)Cc1nc(-c2cnn3c(C)cc(C)nc23)no1`, with 70.5%.
Take `Cn1nccc1C1CCN(CC(O)c2cccc(F)c2)CC1` (stereo unspecified): the INHIBITION is given as 20.9%.
